# System: Plasmodium falciparum NF54
# Assay: growth inhibition relative to untreated control; higher = more inhibition
# Conditions: 72 h
# Summary of the method: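 Two media were used: minimal RPMI, and minimal RPMI carrying the chorismate end-products folate, pABA, pHBA, tyrosine, phenylalanine and tryptophan at 2.2 μM, 7.3 μM, 7.3 μM, 111 μM and 90 μM for the first five. In these media, P. falciparum NF54 ring stages (1% hematocrit, 1% parasitemia, 100 μL/well) were exposed in dark 96-well half-area plates to a single 5 μM or 1 μM test-compound dose for 72 h at 37 °C. Growth inhibition was then assessed with SYBR Green against untreated wells, subtracting background from uninfected erythrocytes.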
# [1] = 1 µM, MM + chorismate end-products (CM screening medium)
# [2] = 5 µM, MM + chorismate end-products (CM screening medium)
SMILES,growth inhibition [1] [%],"growth inhibition (1 µM, minimal medium (MM)) [%]",growth inhibition [2] [%],"growth inhibition (5 µM, minimal medium (MM)) [%]"
N=C(N)c1ccc(OCCCCCOc2ccc(C(=N)N)cc2)cc1,98.6,96.8,99.4,94
COc1ccc(C2=NN(C3CCCCCC3)C(=O)C2(C)C)cc1OCCCCOc1ccc(-c2nn[nH]n2)cc1,36.5,34.6,47.2,46.8
CNc1cc(C)nc(C2CN(C(=O)c3n[nH]c4ccccc34)CCO2)c1 (stereo not drawn),16.4,10.7,41.7,21.7
O=C(CCC1CCCCC1)Nc1cccc(-c2nnc(-c3ccco3)o2)c1,14.2,9.19,< 0,< 0
CCCNC(=O)N1CCC2(CC1)CC(=O)c1cc(C)ccc1O2,72.5,76.5,86.4,84.9
Cc1cc(C(=O)Nc2ccc(-c3ccccc3)cc2)no1,96.4,91.1,84.6,94
Cc1cc(NCC(C)C)c2[nH]nc(-c3ccccc3)c2n1,89.6,94.3,99.7,87.9
Cc1cc2ccccc2n1CC(=O)N1CC(C(=O)N2CCCCC2)Oc2ccccc21 (stereo not drawn),97.2,95.9,96.1,98
O=C(c1[nH]nc2c1CCCC2)N1CCN(Cc2ccc3c(c2)OCO3)CC1,< 0,13,< 0,< 0
CCOc1ccc2cc(-c3nn(C(C)(C)C)c(N)c3C(N)=O)cnc2c1,11,18.1,3.3,< 0
FC(F)(F)c1cccc(-c2nc3c(NCc4ccncc4)nccc3[nH]2)c1,99.9,> 100,95.4,96
c1ccc(Oc2ccc(-c3cncc(-c4ccc5[nH]ccc5c4)n3)cc2)cc1,> 100,< 0,86.5,91.5
O=C(Nc1c(O)cccc1-c1nc2c(C(=O)O)cccc2o1)c1cc(-c2ccccc2)on1,> 100,< 0,< 0,< 0
O=C(NC1CC1)c1ccc(N2CCOc3ccc(Cl)cc32)s1,91,82.1,95.1,91.5
CCCn1nnc(NC(=O)COc2ccc(C3CCCCC3)cc2)n1,6.74,< 0,< 0,< 0
CCn1ncc2c(NC3CCOCC3)c(CNC(=O)c3ccnn3C)c(C)nc21,63.5,> 100,92.6,91.4
CC(c1cc(Cl)cc(Cl)c1)N(C)c1ncc2c(N)nc(N)nc2n1 (stereo not drawn),54.9,91.6,53,77.7
Nc1nc2cc(-c3cncc(Oc4ccc(F)cc4)c3)ccc2[nH]1,76.1,67.8,94.9,95.6
C[C@H](C(N)=O)N1CCCC[C@H]1c1ccc(OCc2cccc(F)c2)cc1,18.3,3.3,< 0,< 0
NS(=O)(=O)c1cccc(-c2ccc3ncc(N4CCOCC4)nc3c2)c1,47,71,> 100,88.7
Nc1ncc(-c2ccc(C(F)(F)F)nc2)cc1-c1ccc(C(F)(F)F)nc1,66.1,56.4,54.4,53.9
COc1cc(NC(=O)Cc2nn(C)c(=O)c3ccccc23)ccc1Cl,16.1,5.71,15.2,< 0
COc1ccc(-c2cnc3ccc(N4CCCC4)nn23)cc1OC,79.9,78,96.8,82.4

SMILES,growth inhibition [1] [%],"growth inhibition (1 µM, minimal medium (MM)) [%]",growth inhibition [2] [%],"growth inhibition (5 µM, minimal medium (MM)) [%]"
CCc1c(C)nc(-n2nc(C)cc2NC(=O)c2ccccc2SC)[nH]c1=O,72.1,60.2,86.1,79.9
Cc1ccc(C(=O)Nc2ccc(S(=O)(=O)O)c3cc(S(=O)(=O)O)cc(S(=O)(=O)O)c23)cc1NC(=O)c1cccc(NC(=O)Nc2cccc(C(=O)Nc3cc(C(=O)Nc4ccc(S(=O)(=O)O)c5cc(S(=O)(=O)O)cc(S(=O)(=O)O)c45)ccc3C)c2)c1,< 0,< 0,< 0,12.6
Clc1ccc(Cl)c(CO[C@H]2CCCC[C@@H]2n2ccnc2)c1,< 0,< 0,67.1,9.72
Cc1cc(Cl)ccc1NC(=O)CCc1ccc(S(=O)(=O)NCC(C)C)cc1,23,< 0,6.82,< 0
O=C(Nc1cccc(-c2ccc(NCCCN3CCCC3)nc2)c1)c1ccccc1,96.3,> 100,63.2,81.1
COc1cccc(-c2nc3c(N4CCCC4)cccc3n2CC2CCCN2)n1 (stereo not drawn),79.8,71.2,96.1,89.8
CCc1ccc([C@@H]2C[C@H](C(F)(F)F)n3ncc(C(=O)NCc4ccc(OC)cc4)c3N2)cc1,31,6.61,24.8,3.56
CCNC(=O)C(C)Nc1nc(-c2cccnc2)nc2sc(C)c(C)c12 (stereo not drawn),5.05,< 0,16.8,31.6
CCc1ccccc1-n1c(C)cn2c3c(=O)n(C(C(=O)OC)C(C)C)c(=O)n(C)c3nc12 (stereo not drawn),72.6,83,84.3,87.9
CCCCc1ccc(NC(=O)Nc2ccc(O[C@H]3CCCC[C@@H]3N(C)c3ccccc3)c(F)c2)cc1,17.3,< 0,98.1,85.4
COc1ccc2nc(C)cc(OCC(=O)NCc3ccccc3)c2c1,25.1,2.13,21.9,2.43
CCOc1ccccc1C(=O)Nc1cccc(-c2nc3ncccn3c2C)c1,75.8,76.7,95.8,85.4
O=C(NCCc1ccccc1)c1cc(-c2cccnc2)cnc1NCC1CC1,77.5,> 100,59.2,47
CNc1nnc(Sc2cnn(-c3ccccc3)c(=O)c2Cl)s1,27,16.6,79.8,62.1
COc1ccc(-c2nn(C(C)C)c3ncnc(N)c23)cc1OC,86.7,81.7,97.3,90.9
O=C1Nc2ccc(Br)cc2C12NCCc1c2[nH]c2ccccc12 (stereo not drawn),97.4,94.7,95.9,87.5
CCCc1ccc(S(=O)(=O)Nc2ccc(CN3CCN(CC4CC4)CC3)cc2)cc1,7.84,4.1,66.4,86.7
COc1ccc(-c2cnc3cnc(-c4cccc(OC(C)C)c4)cn23)cc1,36.4,34.1,< 0,8.04
O=C(c1ccc(NCCO)cc1)C1C[C@H]1c1ccc(Cl)cc1 (stereo partly drawn),71,98.1,91.8,89
CCN(CC)CCCN1CCN(C(=O)c2cccc(-c3noc(C(F)(F)F)n3)c2)CC1,86.3,84.9,95.3,87
Cc1cnc(N2CCN[C@@H](Cc3ccccc3)C2)nc1Oc1ccc(-n2ccnc2)cc1,93.8,92.3,99.9,98.2
COc1cccn2c(C(=O)N3CCCCC3)c(C(F)(F)F)nc12,12.4,15.1,< 0,< 0
COc1ccc(OC)c(NCc2ccc3nc(N)nc(N)c3c2Cl)c1,99.9,> 100,96.1,94.2

SMILES,growth inhibition [1] [%],"growth inhibition (1 µM, minimal medium (MM)) [%]",growth inhibition [2] [%],"growth inhibition (5 µM, minimal medium (MM)) [%]"
CC(=O)Nc1ccc(NC(=O)c2cc(-c3cc(Cl)ccc3O)n[nH]2)cc1,96.6,95.3,96.3,90.8
Nc1nccc2ccc(Oc3ccncc3)cc12,73.9,64,68.2,60.1
CC(C)(C)c1ccc(N[C@@H]2CCCC[C@H]2NC(=O)c2ccco2)cc1,20.8,20.6,< 0,1.67
CC(C)c1ncc(-c2ccncc2)c([C@H]2CC[C@H](CNC(=O)c3cccnc3)CC2)n1,77.1,76,92.5,92
NCCCC(N)(C(=O)O)C(F)F (stereo not drawn),14,< 0,< 0,< 0
Nc1ncnc2c1ncn2[C@@H]1O[C@H](COS(=O)(=O)NC(=O)c2ccccc2O)[C@@H](O)[C@H]1O,32.6,< 0,< 0,< 0
CC(C)(C)OC(=O)N1CCN(c2cc(-c3ccc(Oc4ccccc4)cc3)n[nH]2)CC1,< 0,18,64.8,16.8
CCn1cnc2c(Nc3cc(F)cc(F)c3)nc(C#N)nc21,36.4,< 0,40.3,< 0
Cc1ccc2oc(-c3cc(NC(=O)Cc4ccccc4)ccc3Cl)nc2c1,< 0,6.84,26.4,< 0
COc1nc2ccc(Br)cc2cc1[C@@H](c1ccccc1)[C@@](O)(CCN(C)C)c1cccc2ccccc12,73.2,77.4,99.4,88.2
Nc1cccnc1Nc1ccc(Cl)cc1,32,< 0,47.3,19.2
CCC(C)NC(=O)c1ccc(NC(=O)C2(c3ccccc3)CCCC2)cc1 (stereo not drawn),58,17.8,61.1,65.4
C[C@H]1c2cccc(O)c2C(=O)C2=C(O)[C@]3(O)C(=O)C(C(N)=O)=C(O)[C@@H](N(C)C)[C@@H]3[C@@H](O)[C@@H]21,50.6,50.7,41,< 0
N=C(N)Nc1ccc(-c2ccc(-c3ccc(N=C(N)N)c(Cl)c3)o2)cc1Cl,73.6,> 100,97.4,88.2
COc1ccc(-c2onc(C(F)(F)F)c2-c2ccc(Cl)cc2)c(O)c1,94,94.8,98.9,97.5
COc1ccc(-c2nc(-c3cccc(NC(=O)Cc4ccc(F)cc4)c3)no2)cc1OC,46.5,42.7,91.6,80.9
CNC(=O)C1Cc2c([nH]c3cc(Cl)ccc23)C2(CCN(CCc3ccccc3)CC2)N1 (stereo not drawn),87,> 100,92.8,94.4
O=C(NCCN1CCCC1)c1cc(NCCCCN2CCC(F)(F)CC2)nc2ccc(Cl)cc12,100,98.4,90.7,96.9
Clc1cccc(CO[C@H]2CCc3ccccc3[C@@H]2n2ccnn2)c1,7.57,< 0,< 0,15.4
CN(C)CCNC(=O)N1CCCN(c2ncnc3cc(-c4ccccc4)sc23)CC1,72.9,99.2,> 100,87
O=C(Nc1ccc2c(c1)B(O)OC2)c1ccccc1C(F)(F)F,69.1,67.8,74.6,87

# Reference: the supplement of paper PMC6763611
